# Measurements: PubChem BioAssay (Tox21)
# Values without a mark were called inactive. Results filed as inconclusive are left out. A call without a number means that no potency is given here. Calls of active or inactive are those of the source. The call rests on the fitted dose curve; in most records, active means well fitted curve in the direction sought with a large enough effect in the repeat runs; inconclusive means weak or mixed curves; inactive means no such curve, though single readings can be large; an effect the other way counts as inactive or inconclusive.
# Assays:
# [1] = A CellTox Green Cytotoxicity Assay to monitor cytotoxicity in HepG2 cells - 0 hour (AID 1224882); further: nearly all actives have a fitted effect of over 35% in size
# Method in brief: (§1)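 HepG2 cells were seeded together with the CellTox Green dye at 600 cells/well, left 5 h at 37 C/5% CO2, then given compounds in DMSO. Fluorescence from dye bound to dead-cell DNA was read repeatedly over 40 h of treatment at 37 C.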
# [2] = A CellTox Green Cytotoxicity Assay to monitor cytotoxicity in HepG2 cells - 32 hour (AID 1224883); further: nearly all actives have a fitted effect of over 50% in size
# Method in brief: as §1
# [3] = qHTS RealTime-Glo MT Cell Viability Assay in HepG2 cells - 16 hour (AID 1224885); further: nearly all actives have a fitted effect of over 50% in size
# Method in brief: (§2)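 Cells + NanoLuc/prosubstrate dispensed (600 cells/well) → 5 h at 37 C/5% CO2 → compounds in DMSO transferred → 40 h incubation at 37 C, luminescence read at 0, 8, 16, 24, 32, 40 h.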
# [4] = qHTS RealTime-Glo MT Cell Viability Assay in HEK293 cells - 24 hour (AID 1224886); further: top concentration of the series differs between compounds; nearly all actives have a fitted effect of over 50% in size
# Method in brief: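 Tox21 10K qHTS, HEK293, 600 cells/well, RealTime-Glo reagent co-dispensed with cells; 5 h preincubation, compound by pintool, 37 C, luminescence at 0–40 h.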
# [5] = qHTS RealTime-Glo MT Cell Viability Assay in HEK293 cells - 8 hour (AID 1224887); further: top concentration of the series differs between compounds; nearly all actives have a fitted effect of over 50% in size
# Method in brief: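 HEK293 cells mixed with RealTime-Glo reagents (NanoLuc plus cell-permeant prosubstrate) at 600 cells/well, preincubated 5 h at 37 C/5% CO2, then given 23 nL compound in DMSO. Nonlytic luminescence from viable cells was read at 0, 8, 16, 24, 32 and 40 h.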
# [6] = A CellTox Green Cytotoxicity Assay to monitor cytotoxicity in HEK293 cells - 16 hour (AID 1224888); further: nearly all actives have a fitted effect of over 35% in size
# Method in brief: (§3)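 HEK293 cells premixed with CellTox Green dye were seeded at 600 cells/well and left 5 h at 37 C/5% CO2 before pin transfer of 23 nL compound in DMSO. Fluorescence from dye bound to dead-cell DNA was read during 40 h treatment.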
# [7] = A CellTox Green Cytotoxicity Assay to monitor cytotoxicity in HepG2 cells - 8 hour (AID 1224890); further: nearly all actives have a fitted effect of over 45% in size
# Method in brief: as §1
# [8] = A CellTox Green Cytotoxicity Assay to monitor cytotoxicity in HEK293 cells - 8 hour (AID 1224884); further: nearly all actives have a fitted effect of over 35% in size
# Method in brief: as §3
# [9] = qHTS RealTime-Glo MT Cell Viability Assay in HepG2 cells - 0 hour (AID 1224889); further: nearly all actives have a fitted effect of over 50% in size; further: potency means the concentration at half of the fitted maximal effect
# Method in brief: as §2
structure (smiles),measurement,setting,value
C=CN1CCCCCC1=O,Potency,[1],inactive
same,Potency,[2],inactive
same,outcome,[3],inactive
same,Potency,[4],inactive
same,Potency,[5],inactive
same,outcome,[6],inactive
same,outcome,[7],inactive
CC(CC=O)CC(C)(C)C (stereo unspecified),Potency,[1],inactive
same,Potency,[2],inactive
same,outcome,[8],inactive
same,outcome,[3],inactive
same,outcome,[6],inactive
same,Potency,[9],inactive
same,outcome,[7],inactive
CC1OC1C1CCC2(C)OC2C1 (stereo unspecified),Potency,[1],inactive
same,outcome,[3],inactive
same,Potency,[4],inactive
same,Potency,[5],inactive
same,outcome,[6],inactive
same,Potency,[9],inactive
same,outcome,[7],inactive
COCCOCC(OC)OC,Potency,[1],inactive
same,Potency,[2],inactive
same,outcome,[8],inactive
same,outcome,[3],inactive
same,outcome,[6],inactive
same,outcome,[7],inactive
CC(C)=CCC/C(C)=C/C#N,Potency,[1],inactive
same,Potency,[2],inactive
same,outcome,[3],inactive
same,Potency,[4],inactive
same,Potency,[5],inactive
same,outcome,[6],inactive
same,Potency,[9],inactive
same,outcome,[7],inactive
C1CCC2(CCCCO2)OC1,Potency,[1],inactive
same,Potency,[2],inactive
same,outcome,[8],inactive
same,outcome,[3],inactive
same,Potency,[4],inactive
same,outcome,[6],inactive
same,Potency,[9],inactive
same,outcome,[7],inactive
CO[C@@]1(NC(=O)CSC[C@@H](N)C(=O)O)C(=O)N2C(C(=O)O)=C(CSc3nnnn3C)CS[C@@H]21,Potency,[1],inactive
same,Potency,[2],inactive
same,outcome,[3],inactive
same,Potency,[4],inactive
same,Potency,[5],inactive
same,outcome,[6],inactive
same,Potency,[9],inactive
same,outcome,[7],inactive
CCN1C=CN(C)C1C (stereo unspecified),Potency,[1],inactive
same,outcome,[8],inactive
same,outcome,[3],inactive
same,Potency,[4],inactive
same,Potency,[5],inactive
same,outcome,[6],inactive
same,outcome,[7],inactive
O=C(c1ccccc1O)c1ccccc1O,Potency,[1],inactive
same,Potency,[2],inactive
same,outcome,[8],inactive
same,outcome,[3],inactive
same,Potency,[5],inactive
same,outcome,[6],inactive
same,outcome,[7],inactive
C[C@@H]1C[C@H]2[C@@H]3C[C@H](F)C4=CC(=O)C(Cl)=C[C@]4(C)[C@@]3(F)[C@@H](O)C[C@]2(C)[C@@]1(O)C(=O)CO,Potency,[1],inactive
same,Potency,[2],inactive
same,outcome,[8],inactive
same,outcome,[3],inactive
same,Potency,[5],inactive
same,outcome,[6],inactive
same,outcome,[7],inactive
O=C(O)CNC(=O)c1ccccc1,Potency,[1],inactive
same,Potency,[2],inactive
same,outcome,[3],inactive
same,Potency,[5],inactive
same,outcome,[6],inactive
same,outcome,[7],inactive
CCO[Si](OCC)(OCC)c1ccccc1,Potency,[1],inactive
same,Potency,[2],inactive
same,outcome,[8],inactive
same,outcome,[3],inactive
same,Potency,[5],inactive
same,outcome,[6],inactive
same,Potency,[9],inactive
same,outcome,[7],inactive
CC(=O)N1C[C@H](O)C[C@H]1C(=O)O,Potency,[1],inactive
same,outcome,[8],inactive
same,outcome,[3],inactive
same,Potency,[4],inactive
same,Potency,[5],inactive
same,outcome,[6],inactive
same,Potency,[9],inactive
same,outcome,[7],inactive
CO[C@@]1(NC(=O)C(C(=O)O)c2ccc(O)cc2)C(=O)N2C(C(=O)O)=C(CSc3nnnn3C)CO[C@@H]21 (stereo partly specified),outcome,[8],inactive
same,outcome,[3],inactive
same,Potency,[4],inactive
same,Potency,[5],inactive
same,outcome,[6],inactive
same,Potency,[9],inactive
same,outcome,[7],inactive
c1ccc(Cc2ccccc2)cc1,Potency,[1],inactive
same,outcome,[8],inactive
same,outcome,[3],inactive
same,Potency,[4],inactive
same,Potency,[5],inactive
same,outcome,[6],inactive
same,Potency,[9],inactive
same,outcome,[7],inactive
CC(C)[C@H]1CC[C@@H](C)CC1=O,Potency,[1],inactive
same,Potency,[2],inactive
same,outcome,[8],inactive
same,outcome,[3],inactive
same,Potency,[5],inactive
same,outcome,[6],inactive
same,outcome,[7],inactive
C=CCOCC(O)CO (stereo unspecified),outcome,[8],inactive
same,outcome,[3],inactive
same,Potency,[4],inactive
same,Potency,[5],inactive
same,Potency,[9],inactive
CC(C)C[C@@H](N)C(=O)O,cytotoxicity,[1],-9.4% [at 15.8 µM]
same,"activity change, negative = cytotoxic",[3],2.37% [at 15.8 µM]
same,"activity change, negative = cytotoxicity",[4],1.4% [at 15.8 µM]
same,activity change,[6],1.15% [at 15.8 µM]
same,"activity change, negative = cytotoxicity",[9],0.397% [at 15.8 µM]
same,cytotoxicity increase,[7],-17.7% [at 15.8 µM]
CCCn1cc[n+](C)c1C,Potency,[1],inactive
same,Potency,[2],inactive
same,outcome,[8],inactive
same,outcome,[3],inactive
same,Potency,[4],inactive
same,outcome,[6],inactive
same,Potency,[9],inactive
same,outcome,[7],inactive
c1ccc2sc(SN3CCOCC3)nc2c1,Potency,[1],inactive
same,Potency,[2],inactive
same,outcome,[8],inactive
same,outcome,[3],inactive
same,Potency,[4],inactive
same,Potency,[5],inactive
same,outcome,[6],inactive
same,Potency,[9],inactive
same,outcome,[7],inactive
c1ccc(CCc2ccccc2)cc1,Potency,[1],inactive
same,outcome,[8],inactive
same,outcome,[3],inactive
same,Potency,[4],inactive
same,Potency,[5],inactive
same,outcome,[6],inactive
same,Potency,[9],inactive
CC(C)(C)c1ccc(-c2ccc(C(C)(C)C)cc2)cc1,Potency,[1],inactive
same,Potency,[2],inactive
same,outcome,[3],inactive
same,Potency,[4],inactive
same,Potency,[5],inactive
same,outcome,[6],inactive
same,Potency,[9],inactive
same,outcome,[7],inactive
Cc1cccc(C)c1NC(=O)CC12CCCN1CCC2,outcome,[8],inactive
same,outcome,[3],inactive
same,Potency,[4],inactive
same,Potency,[5],inactive
same,outcome,[6],inactive
same,outcome,[7],inactive
CC(=O)OCC(=O)[C@@]1(O)[C@H](C)C[C@H]2[C@@H]3CCC4=CC(=O)C=C[C@]4(C)[C@@]3(F)[C@@H](O)C[C@@]21C,Potency,[1],inactive
same,Potency,[2],inactive
same,outcome,[3],inactive
same,Potency,[4],inactive
same,Potency,[5],inactive
same,outcome,[6],inactive
same,Potency,[9],9.52 µM (active)
same,outcome,[7],inactive
CC(=O)c1ccccc1[N+](=O)[O-],Potency,[1],inactive
same,Potency,[2],inactive
same,outcome,[3],inactive
same,Potency,[4],inactive
same,Potency,[5],inactive
same,outcome,[6],inactive
same,Potency,[9],inactive
same,outcome,[7],inactive
CC(C)(N)C#N,Potency,[1],inactive
same,Potency,[2],inactive
same,outcome,[8],inactive
same,outcome,[3],inactive
same,Potency,[4],inactive
same,outcome,[6],inactive
same,Potency,[9],inactive
same,outcome,[7],inactive
O=C(c1ccccc1)C1(O)CCCCC1,Potency,[1],inactive
same,Potency,[2],inactive
same,outcome,[3],inactive
same,Potency,[4],inactive
same,Potency,[5],inactive
same,outcome,[6],inactive
same,Potency,[9],inactive
same,outcome,[7],inactive
CCCCS(=O)(=O)N[C@@H](Cc1ccc(OCCCCC2CCNCC2)cc1)C(=O)O,Potency,[1],inactive
same,outcome,[3],inactive
same,outcome,[6],inactive
same,Potency,[9],inactive
same,outcome,[7],inactive
Cc1ncc(COP(=O)(O)O)c(C=O)c1O,Potency,[1],inactive
same,Potency,[2],inactive
same,outcome,[8],inactive
same,outcome,[3],inactive
same,Potency,[4],inactive
same,Potency,[5],inactive
same,outcome,[6],inactive
same,Potency,[9],inactive
same,outcome,[7],inactive
Clc1cc(Cl)cc(Cl)c1,Potency,[1],inactive
same,outcome,[3],inactive
same,Potency,[4],inactive
same,outcome,[6],inactive
same,outcome,[7],inactive
Clc1cc(Cl)c(Cl)nc1Cl,Potency,[1],inactive
same,Potency,[2],inactive
same,outcome,[8],inactive
same,outcome,[3],inactive
same,Potency,[5],inactive
same,outcome,[6],inactive
same,Potency,[9],inactive
same,outcome,[7],inactive
OCCc1ccccn1,Potency,[1],inactive
same,outcome,[3],inactive
same,Potency,[4],inactive
same,Potency,[5],inactive
same,outcome,[6],inactive
same,Potency,[9],inactive
same,outcome,[7],inactive
